Results filed as inconclusive are left out. Active and inactive are the calls of the source. Unless noted, the call rests on the fitted dose curve; in most records, active means well fitted curve in the direction sought with a large enough effect in the repeat runs; inconclusive means weak or mixed curves; inactive means no such curve, though single readings can be large; an effect the other way counts as inactive or inconclusive. Non-standard residues stand in square brackets, D forms with d. Residues, ends and D or L forms follow the SMILES beside them. *: point of attachment. Sta = CC(C)C[C@H](N)[C@@H](O)CC(=O)O; Isovaleryl = CC(C)CC(=O)*
Assays:
[1] = qHTS assay to identify small molecule agonists of the vitamin D receptor (VDR) signaling pathway - cell viability counter screen (AID 743224); further: series mostly up to about 63 µM; nearly all actives have a fitted effect of over 50% in size
Outline: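 In parallel with the bla FRET readout, cytotoxicity toward VDR-bla cells after 16 h compound exposure was assessed by CellTiter-Glo, with luminescence recorded after a 30 min room-temperature incubation.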

[2] = qHTS assay to identify small molecule antagonists of the vitamin D receptor (VDR) signaling pathway - cell viability counter screen (AID 743225); further: nearly all actives have a fitted effect of over 50% in size
Outline: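 Viability counter screen run in the same wells as the beta-lactamase reporter assay: HEK 293T VDR-UAS-bla cells, 16 h compound exposure at 37C with 3 nM (final) 1-alpha,25-dihydroxyvitamin D3. CellTiter-Glo luminescence, 30 min, room temperature.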

[3] = qHTS assay to identify small molecule agonists of the NFkB signaling pathway - cell viability counter screen (AID 1159515; calls by dose curve; further: series mostly up to about 61 µM; nearly all actives have a fitted effect of over 55% in size)
Outline: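 Plate 2,000 NFkB-bla ME-180 cells/well; incubate overnight. Add compounds, 5 hr at 37 C. Add FRET substrate, 1.5 hr RT. Add CellTiter-Glo, 30 min RT; read luminescence.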

[4] = qHTS assay to identify small molecule agonists of the endoplasmic reticulum stress response signaling pathway (AID 1159516; active means well fitted activation curve with a large enough effect in the signal ratio in the repeat runs, not every such curve was filed as active; the % refers to the signal ratio)
Outline: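 Beta-lactamase expression from the ER stress response element in HeLa reporter cells is quantified with the LiveBLAzer B/G FRET substrate, read at 405 nm excitation after 2 hr at room temperature, following 5 hr compound treatment at 37 C.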

[5] = qHTS assay to identify small molecule agonists of the endoplasmic reticulum stress response signaling pathway - cell viability counter screen (AID 1159517; calls by dose curve; further: series mostly up to about 61 µM; nearly all actives have a fitted effect of over 50% in size)
Outline: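 After overnight attachment, ESRE-bla HeLa cells were treated with Tox21 library compounds for 5 hr. CellTiter-Glo luminescence, read 30 min post-addition at room temperature, reported viability.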

[6] = qHTS assay to identify small molecule antagonists of the retinoid-related orphan receptor gamma (ROR-gamma) signaling pathway - cell viability counter screen (AID 1159520); further: nearly all actives have a fitted effect of over 50% in size
Outline: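 Cytotoxicity was read from cellular ATP (CellTiter-Glo luminescence) after 16 hr at 37 C with 1 uM doxycycline induction. The inducer was added 2 hr after compound transfer to Tet-on ROR gamma CHO cells.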

[7] = molecular target: Nuclear receptor ROR-gamma (Homo sapiens) (UniProt P51449); assay: qHTS assay to identify small molecule antagonists of the retinoid-related orphan receptor gamma (ROR-gamma) signaling pathway (AID 1159521)
Outline: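 Luminescence readout (ONE-Glo, 30 min RT) after 16 h doxycycline induction; loss of signal scored as antagonism. CHO cells with TET-inducible RORγ and RORE-LUC reporter; compounds added 2 h before 1 uM final doxycycline.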

[8] = qHTS assay to identify small molecule agonists of the AP-1 signaling pathway - cell viability counter screen (AID 1159525; calls by dose curve; further: nearly all actives have a fitted effect of over 55% in size)
Outline: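 Intracellular ATP by Cell Titer Glo luminescence (30 min, RT) in the same ME-180 AP-1-bla wells after the 5 h compound exposure at 37 °C. Normalised to tetra n-octyl ammonium bromide and DMSO controls.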

[9] = qHTS assay to identify small molecule agonists of the AP-1 signaling pathway (AID 1159526; calls by dose curve)
[10] = molecular target: Retinoic acid receptor RXR-alpha (Homo sapiens) (UniProt P19793); assay: qHTS assay to identify small molecule agonists of the RXR signaling pathway (AID 1159527; calls by dose curve; further: nearly all actives have a fitted effect of over 35% in size; further: potency means the concentration at half of the fitted maximal effect)
Outline: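 Agonist mode; 9-cis retinoic acid positive control. HEK 293T UAS-bla reporter cells, 2% charcoal-stripped FBS, 16 hr compound exposure at 37 C/5% CO2. LiveBLAzer B/G FRET substrate 2 hr RT; ex 405, em 460/530 nm.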

[11] = qHTS assay to identify small molecule agonists of the RXR signaling pathway - cell viability counter screen (AID 1159529)
Outline: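 Luminescence from CellTiter-Glo (30 min, RT) measured viability in the same wells as the beta-lactamase reporter readout. Cells: GeneBLAzer RXR-alpha HEK 293T, 2% charcoal-stripped FBS. Compound exposure 16 hr, 37 C.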

[12] = qHTS assay to identify small molecule antagonists of the retinoid acid receptor (RAR) signaling pathway - cell viability counter screen (AID 1159551); further: nearly all actives have a fitted effect of over 35% in size
Outline: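 Viability of C3RL4 cells is quantified from ATP by luminescence after 6 h treatment at 37 C with compounds and 1 uM retinol.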

[13] = qHTS assay to identify small molecule antagonists of the retinoic acid receptor (RAR) signaling pathway (AID 1159552; further: nearly all actives have a fitted effect of over 50% in size)
Outline: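 Luminescence from a RARE luciferase reporter in C3RL4 cells served as read-out. Cells received compounds together with 1 uM final retinol and incubated 6 hr at 37 C before detection reagent was added for 30 min at room temperature.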

[14] = qHTS assay to identify small molecule agonists of the retinoic acid receptor (RAR) signaling pathway (AID 1159553)
Outline: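 Compounds dissolved in DMSO were pinned onto C3RL4 cells seeded the previous day, and plates were held 6 hr at 37 C. RARE-driven luciferase output was then read by luminescence.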

[15] = qHTS assay to identify small molecule antagonists of the estrogen related receptor (ERR) signaling pathway from Tox21 library - cell viability counter screen (AID 1224834); further: nearly all actives have a fitted effect of over 30% in size
Outline: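 In this quantitative HTS format, ERR cells receive compounds in DMSO and are incubated for 17.5 h at 37 C. Live-cell protease activity is then detected with CellTiter-Fluor.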

[16] = molecular target: Luciferin 4-monooxygenase (Photinus pyralis) (UniProt P08659); assay: qHTS assay to identify small molecule inhibitors of firefly luciferase (AID 1224835); further: nearly all actives have a fitted effect of over 25% in size; further: potency means the concentration at half of the fitted maximal effect
Outline: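 Inhibition of purified Photinus luciferase is measured by luminescence. Substrate levels (D-luciferin, ATP) sit at their KM values. Each compound is tested in a concentration series.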

[17] = qHTS assay to identify small molecule agonists of the constitutive androstane receptor (CAR) signaling pathway - cell viability counter screen (AID 1224836); further: series mostly up to about 92 µM; nearly all actives have a fitted effect of over 45% in size
Outline: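 Viability read-out: CellTiter-Fluor fluorescence after 23 h compound exposure at 37 C/5% CO2 in double-stable HepG2-CYP2B6-hCAR cells, with PK11195 present at 0.75 uM final; compounds tested in 15-point titration.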

[18] = qHTS assay to identify small molecule antagonists of the constitutive androstane receptor (CAR) signaling pathway - cell viability counter screen (AID 1224837); further: series mostly up to about 92 µM; nearly all actives have a fitted effect of over 45% in size
Outline: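 In quantitative HTS format, compounds at 15 concentrations were applied to HepG2 cells double-transfected with hCAR and CYP2B6-2.2kb under 50 nM CITCO stimulation; live-cell protease activity was read after 23 hr via CellTiter-Fluor.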

[19] = molecular target: Nuclear receptor subfamily 1 group I member 3 (Homo sapiens) (UniProt Q14994); assay: qHTS assay to identify small molecule agonists of the constitutive androstane receptor (CAR) signaling pathway (AID 1224839); further: nearly all actives have a fitted effect of over 15% in size; further: potency means the concentration at half of the fitted maximal effect;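 on activation: HepG2 cells stably carrying human CAR and a CYP2B6 luciferase reporter; series mostly up to about 92 µM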
Outline: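 Luminescence read-out (ONE-Glo, 30 min, room temperature) from double-stable HepG2-CYP2B6-hCAR cells exposed 24 h to 15-point compound series in presence of 0.75 uM PK11195 final.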

[20] = molecular target: Nuclear receptor subfamily 1 group I member 3 (Homo sapiens) (UniProt Q14994); assay: qHTS assay to identify small molecule antagonists of the constitutive androstane receptor (CAR) signaling pathway (AID 1224838); further: nearly all actives have a fitted effect of over 40% in size
Outline: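 CITCO-stimulated (50 nM final) HepG2 cells stably transfected with hCAR and CYP2B6-2.2kb luciferase were exposed to compounds at 15 concentrations for 24 h at 37 C/5% CO2. A luciferase reagent was added and luminescence recorded after 30 min.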

Measured: Potency

Nuclear receptor subfamily 1 group I member 3 (Homo sapiens), sequence (Q14994 whole entry, looked up): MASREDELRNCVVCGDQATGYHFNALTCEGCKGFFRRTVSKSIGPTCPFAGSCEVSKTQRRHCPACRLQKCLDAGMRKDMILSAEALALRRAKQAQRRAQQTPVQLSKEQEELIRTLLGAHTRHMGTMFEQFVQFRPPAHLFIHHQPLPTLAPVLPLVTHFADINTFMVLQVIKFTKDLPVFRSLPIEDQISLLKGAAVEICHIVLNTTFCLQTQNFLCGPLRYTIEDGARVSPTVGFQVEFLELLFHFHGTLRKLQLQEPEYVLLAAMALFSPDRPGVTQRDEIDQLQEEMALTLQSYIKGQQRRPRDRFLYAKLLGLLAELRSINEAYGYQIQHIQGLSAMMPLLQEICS
Retinoic acid receptor RXR-alpha (Homo sapiens), sequence (P19793 whole entry, looked up): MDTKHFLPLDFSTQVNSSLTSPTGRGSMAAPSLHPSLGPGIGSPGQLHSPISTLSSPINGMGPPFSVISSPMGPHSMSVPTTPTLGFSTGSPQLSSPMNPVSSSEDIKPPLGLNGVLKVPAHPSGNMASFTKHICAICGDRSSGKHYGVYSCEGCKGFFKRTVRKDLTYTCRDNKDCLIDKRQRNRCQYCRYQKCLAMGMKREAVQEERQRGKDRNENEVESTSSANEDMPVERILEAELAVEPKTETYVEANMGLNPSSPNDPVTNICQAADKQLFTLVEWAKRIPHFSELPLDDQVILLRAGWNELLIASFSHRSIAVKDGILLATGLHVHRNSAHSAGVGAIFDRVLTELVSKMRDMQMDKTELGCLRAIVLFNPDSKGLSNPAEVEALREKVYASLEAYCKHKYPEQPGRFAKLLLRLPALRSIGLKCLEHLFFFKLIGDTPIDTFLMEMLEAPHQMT
Luciferin 4-monooxygenase (Photinus pyralis), sequence (P08659 whole entry, looked up): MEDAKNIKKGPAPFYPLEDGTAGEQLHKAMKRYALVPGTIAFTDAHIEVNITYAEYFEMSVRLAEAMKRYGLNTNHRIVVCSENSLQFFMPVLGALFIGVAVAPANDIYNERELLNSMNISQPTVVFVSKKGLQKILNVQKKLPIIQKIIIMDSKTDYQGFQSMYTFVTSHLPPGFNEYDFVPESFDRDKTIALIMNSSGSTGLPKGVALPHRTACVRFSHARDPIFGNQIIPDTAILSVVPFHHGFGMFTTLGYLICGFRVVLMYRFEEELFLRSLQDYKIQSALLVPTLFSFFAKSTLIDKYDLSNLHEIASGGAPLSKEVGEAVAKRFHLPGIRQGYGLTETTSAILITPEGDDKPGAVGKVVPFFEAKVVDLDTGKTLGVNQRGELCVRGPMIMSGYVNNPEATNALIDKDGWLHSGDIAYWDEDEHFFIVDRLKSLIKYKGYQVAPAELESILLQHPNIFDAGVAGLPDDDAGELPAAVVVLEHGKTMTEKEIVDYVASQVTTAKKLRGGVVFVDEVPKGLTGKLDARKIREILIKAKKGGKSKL

Cc1cc(N)no1
not listed: [20]
inactive: all other assays above

C=COCCCCO
not listed: [19] | [20]
inactive: all other assays above

CC(C)CC(=O)N[C@H](C(=O)N[C@H](C(=O)N[C@@H](CC(C)C)[C@@H](O)CC(=O)N[C@@H](C)C(=O)N[C@@H](CC(C)C)[C@@H](O)CC(=O)O)C(C)C)C(C)C (Isovaleryl-VV[Sta]A[Sta]-OH)
not listed: [20]
inactive: all other assays above

CC(C)(C)OC=O
not listed: [19] | [20]
inactive: all other assays above

O=C(O)/C=C(\CC(=O)O)C(=O)O
not listed: [1] | [20]
inactive: all other assays above

O=Cc1ccccc1S(=O)(=O)O
active: [10] 9.77 µM
not listed: [20]
inactive: all other assays above

COC(=O)c1cc(Cl)c(NC(C)=O)cc1OC
not listed: [20]
inactive: all other assays above

CC(O)C(CO)C(C)O (stereo not drawn)
not listed: [19] | [20]
inactive: all other assays above

CCOC(=O)CN1CCCC1=O
not listed: [20]
inactive: all other assays above

CC(=O)O[C@@H]1CC2C3CCc4cc(OC(=O)c5ccccc5)ccc4C3CCC2(C)[C@H]1OC(C)=O (stereo partly drawn)
not listed: [15]
inactive: all other assays above

CCC(C)c1nccnc1OC (stereo not drawn)
not listed: [18] | [20]
inactive: all other assays above

C/C=C(\C)C(=O)OC/C=C(\C)CCC=C(C)C
active: [10] 21.9 µM
not listed: [18] | [19] | [20]
inactive: all other assays above

O=C(O)COc1ccc2ccccc2c1
active: [16] 39.9 µM
not listed: [18]
inactive: all other assays above

CC(=O)c1ccc2ccc3ccccc3c2c1
active: [16] 31.5 µM | [19] 60.8 µM
not listed: [15]
inactive: all other assays above

CC(=O)c1ccc(O)c(C(N)=O)c1
not listed: [1] | [18] | [19] | [20]
inactive: all other assays above

CN(C)CCC[C@@]1(c2ccc(F)cc2)OCc2cc(C#N)ccc21
not listed: [15] | [20]
inactive: all other assays above

C[n+]1ccccc1/C=N/O
not listed: [11]
inactive: all other assays above

N#CC1(N)CCCCC1
not listed: [15]
inactive: all other assays above

CC(=O)OC1CCC(C(C)(C)C)CC1 (stereo not drawn)
not listed: [15]
inactive: all other assays above

Cc1cc(O)c(Cl)cc1C
not listed: [11]
inactive: all other assays above

Cc1ccc(O)c(C(=O)c2ccccc2)c1
not listed: [2] | [11] | [19]
inactive: all other assays above

COc1ccc(Cl)cc1C
not listed: [15] | [19] | [20]
inactive: all other assays above

CSC(=O)c1cccc2nnsc12
not listed: [18]
inactive: all other assays above

O=C1CCCc2c(O)cccc21
not listed: [15]
inactive: all other assays above

CCC(C)(C)C
not listed: [15] | [19] | [20]
inactive: all other assays above

CC[C@@]1(c2ccccc2)NC(=O)N(C)C1=O
not listed: [15] | [18] | [19] | [20]
inactive: all other assays above

CCN1CCN(C(=O)N[C@@H](C(=O)N[C@@H]2C(=O)N3C(C(=O)O)=C(CSc4nnnn4C)CS[C@H]23)c2ccc(O)cc2)C(=O)C1=O
not listed: [1] | [2] | [11] | [19] | [20]
inactive: all other assays above

CCCCCC(=O)CC
not listed: [13] | [14]
inactive: all other assays above

N=C(N)S(=O)O
not listed: [18] | [19] | [20]
inactive: all other assays above

CCNC(=O)C(C)OC(=O)Nc1ccccc1 (stereo not drawn)
not listed: [15]
inactive: all other assays above

Source: PubChem BioAssay (Tox21)
